# Laboratory results published in PMC4336329 (PLoS ONE, 2015).
# The whole screen tested about 310,000 compounds, of which about 14,000 (4.5%) showed an effect of 50% or more. The effect is printed as a negative number. This is one part of a sample in which strong results are shown more often than they occur.
# Target: human ether-à-go-go-related gene (hERG) potassium channel (human, UniProt Q12809)
# Assay: primary screen, population patch clamp on CHO cells stably expressing hERG; higher = less effect of the substance
# 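Further: peak tail current of the secondary pulse compared with the same well before compound.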
# Sequence of human ether-à-go-go-related gene (hERG) potassium channel (Q12809 whole entry, looked up): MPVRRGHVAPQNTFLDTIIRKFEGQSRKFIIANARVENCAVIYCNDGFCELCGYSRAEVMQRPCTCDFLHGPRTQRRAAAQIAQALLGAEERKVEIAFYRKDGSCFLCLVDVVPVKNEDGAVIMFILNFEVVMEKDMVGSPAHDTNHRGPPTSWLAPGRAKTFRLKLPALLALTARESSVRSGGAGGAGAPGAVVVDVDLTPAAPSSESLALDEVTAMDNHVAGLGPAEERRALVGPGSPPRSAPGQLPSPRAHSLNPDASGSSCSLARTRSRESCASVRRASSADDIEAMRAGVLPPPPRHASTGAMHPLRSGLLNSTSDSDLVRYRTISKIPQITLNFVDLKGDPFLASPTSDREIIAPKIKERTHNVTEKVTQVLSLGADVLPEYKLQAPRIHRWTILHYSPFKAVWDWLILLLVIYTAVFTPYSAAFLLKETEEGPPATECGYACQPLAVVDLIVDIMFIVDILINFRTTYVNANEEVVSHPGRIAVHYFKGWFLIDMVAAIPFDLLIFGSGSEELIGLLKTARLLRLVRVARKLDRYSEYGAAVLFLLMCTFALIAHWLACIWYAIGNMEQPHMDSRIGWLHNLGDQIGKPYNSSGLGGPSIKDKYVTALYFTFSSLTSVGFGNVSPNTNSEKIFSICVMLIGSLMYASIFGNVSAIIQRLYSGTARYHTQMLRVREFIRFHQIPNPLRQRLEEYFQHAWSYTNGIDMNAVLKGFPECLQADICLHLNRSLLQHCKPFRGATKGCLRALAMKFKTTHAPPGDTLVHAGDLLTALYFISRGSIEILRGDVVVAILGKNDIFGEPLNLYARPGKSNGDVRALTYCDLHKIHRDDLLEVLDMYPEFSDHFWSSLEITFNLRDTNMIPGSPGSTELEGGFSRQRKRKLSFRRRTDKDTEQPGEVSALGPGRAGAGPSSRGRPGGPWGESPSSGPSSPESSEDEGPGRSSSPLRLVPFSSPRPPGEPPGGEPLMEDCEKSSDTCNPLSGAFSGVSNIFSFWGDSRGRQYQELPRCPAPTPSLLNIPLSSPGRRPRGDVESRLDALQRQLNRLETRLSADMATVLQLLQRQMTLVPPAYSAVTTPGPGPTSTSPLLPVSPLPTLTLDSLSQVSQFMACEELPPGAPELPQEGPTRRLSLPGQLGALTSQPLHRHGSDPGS
row,Compound,"hERG current change (%, negative = inhibition) at 10uM"
1,Cc1ccc(C(=O)N2CCCCC2)cc1S(=O)(=O)N1CCCC1,5.55%
2,COc1ccc(S(=O)(=O)Cc2ccc(C(=O)N3CCN(c4ccccc4)CC3)o2)cc1,-37.6%
3,O=C(CCN1CCN(c2ccccc2)CC1)Nc1cccc(Br)c1,-61.4%
4,COc1ccccc1C(=O)Nc1ccnn1C1CCN(C(=O)c2cnsn2)CC1,-62.2%
5,Cc1c(C(=O)N2CCN(c3ccccc3)CC2)oc2c(Cl)cccc12,4.82%
6,CCn1c2ccccc2c2cc(N=C3SC(CC(=O)Nc4ccccc4OC)C(=O)N3CCOC)ccc21 (stereo not shown),-3.75%
7,COc1ccc(-n2c(Cc3ccccc3)nnc2SCC(=O)N2CCCc3ccccc32)cc1,-53.9%
8,O=C(O)/C(=C\c1cccs1)c1ccccc1,0.00478%
9,CC(C)CC(=O)N1CCC(N(CCc2ccccc2)Cc2ccccc2)CC1.O=C(O)C(=O)O,-46.8%
10,O=C(CSc1nc2ccccc2c(=O)n1Cc1ccccc1)NCc1ccco1,-39.6%
11,O=C(OCC1OC(Oc2ccc(O)cc2)C(O)C(O)C1O)c1ccccc1 (stereo not shown),14.5%
12,O=C(Cn1[nH]c(=O)c2ccccc2c1=O)N1CC=C(c2ccccc2)CC1,-4.76%
13,CN1CCc2c(sc(NC(=O)c3cc(Cl)sc3Cl)c2C(N)=O)C1.Cl,-59.8%
14,CN1CCN(CCc2nc3cc(NC(=O)COc4ccc(Cl)cc4)ccc3n2C)CC1,-61%
15,CCc1ccc(OCC(=O)N2CCN(c3ccccc3F)CC2)cc1,20.2%
16,COc1cccc(/C=C/C(=O)c2ccc3c(c2)OCO3)c1OC,1.82%
17,COc1ccc(C(C(=O)NC2CCCCC2)N(C(=O)c2ccco2)c2ccc(-n3cnnn3)c(C)c2)cc1 (stereo not shown),8.93%
18,Cc1ccnc(NC(=O)C2CCN(S(=O)(=O)c3ccc(C)c(C)c3)CC2)c1,4.97%
19,Cc1ccc(CNc2ncc(-c3ccccc3)n2C)o1.O=C(O)C(=O)O,-37%
20,C=CCOc1ccccc1CNCCNC(=O)c1nonc1N.Cl,-22.8%
21,CN1CCN(C(=O)c2cnn(-c3ccccc3)c2NC(=O)c2ccccc2Br)CC1,3.72%
22,COc1ccc2cc(C(=O)C3CCCN(C4CCOCC4)C3)ccc2c1 (stereo not shown),-63.5%

row,Compound,"hERG current change (%, negative = inhibition) at 10uM"
1,Cl.Clc1ccccc1CSC1=NCCCN1,0.0434%
2,O=C1CCCc2c1cc(C(=O)O)c(=O)n2-c1ccccc1,13.9%
3,CCN(CC)S(=O)(=O)c1cc(C)ccc1SC,12.1%
4,O=C(Nc1cccc2[nH]ncc12)c1ccc(F)cc1,-17.4%
5,O=C(NCC(c1ccco1)N1CCCC1)c1ccc(S(=O)(=O)Nc2ccccc2Cl)cc1 (stereo not shown),-11.6%
6,CCOc1ccc(-c2nc(CN3CCCCC3CCn3cccn3)c(C)o2)cc1 (stereo not shown),-71.5%
7,Cc1ccc(C(C)C)c(OCC(=O)Nn2c(=O)[nH]c3ccccc3c2=O)c1,-12.6%
8,CCCCC(=O)N1CCN(c2nc3ccc(Br)cc3s2)CC1,-69.4%
9,CC(C)c1ccc2c(c1)C(N1CCN(C)CC1)Cc1cccnc1S2.O=C(O)/C=C\C(=O)O (stereo not shown),-50.6%
10,O=C(Nc1scc(-c2ccccc2)c1C(=O)O)c1ccco1,-0.991%
11,CC(=O)N1CCc2cc(Br)cc(S(=O)(=O)NCCCN(C)Cc3ccccc3)c21,-38.3%
12,CC(C)(C)CN1CCC(n2nccc2NC(=O)c2ccccc2Cl)CC1,-20.3%
13,CCOC(=O)N1CCN(CC(=O)Nc2ccc(C)c(Br)c2)CC1.Cl,-16.1%
14,COC(=O)[C@H](CCSC)NC(=O)c1cc2c(cn1)[nH]c1ccccc12,0.117%
15,COc1ccc(-c2noc(CN3CCCCC3c3nccn3C)n2)cc1 (stereo not shown),-6.83%
16,Cc1ccc(SCCNC(=O)/C=C/c2ccc(Cl)cc2)cc1,-0.0121%
17,Cc1ccc(OCc2nc(-c3ccccn3)n[nH]2)cc1,-15.7%
18,COc1ccc(Cn2nnnc2CN2CCC(O)(c3ccc(F)cc3)CC2)cc1,-14.5%
19,CC(N)C12CC3CC(CC(C3)C1)C2.Cl (stereo not shown),14.1%
20,CCCCNc1c(-c2ccc(OC)c(SC3CCCCC3)c2)nc2cnccn12.O=C(O)C(F)(F)F,-14.4%
21,Cc1cccc(N2CCN(C(=O)Cn3cnc4c3c(=O)n(C)c(=O)n4C)CC2)c1C,-26%
22,Cc1ccc(C(=O)C(OC(=O)CNC(=O)c2ccc(Cl)cc2)c2ccccc2)cc1 (stereo not shown),2.15%

row,Compound,"hERG current change (%, negative = inhibition) at 10uM"
1,COc1ncccc1C(=O)N1CCCC(N2CCN(c3ccc(F)cc3)CC2)C1 (stereo not shown),-26.7%
2,O=C(NC1CCN(Cc2ccccc2)CC1)C1CCN(S(=O)(=O)c2ccccc2)CC1,-28.8%
3,Nc1c(C(=O)NCc2ccco2)nnn1-c1ccccc1,2.52%
4,COc1ccc(NC2CCCN(C(=O)c3oc(C)cc3C)C2)cc1OC (stereo not shown),16.2%
5,O=C(N/N=C/c1cn[nH]c1-c1ccc(Cl)cc1)c1ccc([N+](=O)[O-])cc1,-51.5%
6,N=c1c(S(=O)(=O)c2ccc(Br)cc2)cc2c(=O)n3ccccc3nc2n1Cc1ccccc1,27%
7,O=C(CCc1ccccc1)Nc1cc2c(cc1Cl)OCCO2,-7.19%
8,COc1cccc2c(N/N=C/c3ccc(O)c(O)c3)cc(C)nc12,18.9%
9,CN1CCN(C(=O)OC2c3nccnc3C(=O)N2c2ccc(Cl)cn2)CC1 (stereo not shown),13.9%
10,O=C(CN(c1cccc([N+](=O)[O-])c1)S(=O)(=O)c1ccccc1)N1CCCCC1,-24.8%
11,COc1ccc(S(=O)(=O)NCC(c2ccc3c(c2)OCO3)N2CCN(C)CC2)cc1OC (stereo not shown),-15.5%
12,CNC(=O)c1ccccc1NC(=O)c1cccc(S(=O)(=O)N2CCCCC2)c1,-51.1%
13,O=C1C=C(NNC(=O)c2ccncc2)CC(c2ccccc2)C1 (stereo not shown),-1.64%
14,CCCCCCCCCCOC(=O)Cn1c(COc2ccccc2OC)[n+](C)c2ccccc21.[Cl-],-77.3%
15,CCOCCCNC(=O)CCc1nnc2ccc(N3CCCCC3)nn12,11.1%
16,N#Cc1ccc(-n2c(-c3ccccc3)nnc2-c2ccccc2)cc1C#N,-15.5%
17,COc1ccc2nc(C)cc(N3CC(C)OC(C)C3)c2c1 (stereo not shown),-49.6%
18,CCn1c(Cc2ccccc2)nnc1SCC(=O)c1cccc([N+](=O)[O-])c1,-24%
19,Cc1ccc(-n2cc(-c3ccccc3)c3c(=O)[nH]cnc32)cc1,8.89%
20,CC(=O)c1cc(O)c2ccccc2c1O,-2.58%
21,CC(C)=CC(=O)N1CC[C@@H](N2CCN(c3ccccc3F)CC2)[C@H](O)C1,1.23%
22,O=C(CSc1nc2ccccc2c(=O)n1Cc1ccco1)Nc1cccc(O)c1,3.9%

row,Compound,"hERG current change (%, negative = inhibition) at 10uM"
1,Cc1ccccc1CNC(=O)C1CCCN(c2nnc(C)c3c(C)n(-c4ccccc4)nc23)C1 (stereo not shown),-5.38%
2,O=C(NCCc1ccco1)c1nn(Cc2ccccc2)c(=O)c2ccccc12,10.3%
3,CCn1ncc(CN2CCC(Oc3cc(C(=O)NC4CC4)ccc3OC)CC2)c1C,-21.5%
4,COc1ccccc1CCC(=O)Nc1nc2ccccc2[nH]1,15.7%
5,COc1cc(/C=N/NC(=S)NCCN2CCOCC2)cc(OC)c1O,12.7%
6,O=C(CN(c1ccc(F)cc1)S(=O)(=O)c1ccc2c(c1)OCCO2)Nc1ccc2c(c1)OCO2,14.4%
7,O=C(c1cc2ccccc2oc1=O)N(Cc1ccccc1)C1CCS(=O)(=O)C1 (stereo not shown),-12.2%
8,O=C(NCCOc1ccccc1F)c1ccc2c(=O)n3c(nc2c1)CCC3,-20.8%
9,COc1cc(NC(=O)c2cccc(Br)c2)nc(OC)n1,3.34%
10,CCOc1ccccc1C(=O)NCC(=O)NC(C)c1ccc(-n2ccnc2)cc1 (stereo not shown),-70.9%
11,COc1ccc(S(=O)(=O)N2CCCOC2CNC(=O)C(=O)NCc2ccco2)cc1 (stereo not shown),-22%
12,COc1cc(OC)cc(C(=O)N2CCC(n3c(C)nc4cc(F)ccc43)CC2)c1,-59%
13,O=C(COC(=O)c1cc[n+]([O-])cc1)Nc1ccc(Cl)cc1C(F)(F)F,24.9%
14,CCOC(=O)c1nn(-c2ccc([N+](=O)[O-])cc2)cc1O,2.65%
15,CCc1cc2c(Sc3nc4ccccc4s3)ncnc2s1,16.9%
16,COc1ccc(NC(=O)C2(c3ccc(NC(=O)c4ccc(OC)cc4)cc3)CCCC2)cc1,-9.88%
17,C=CCN1CCN(C(=O)c2cc3c(s2)CCC(CC)C3)CC1 (stereo not shown),-57.3%
18,O=C(CN1CCN(S(=O)(=O)N2CCCCCC2)CC1)Nc1cc(Cl)ccc1Cl,7.48%
19,O=C(CSc1nc(=O)n(CCCN2CCOCC2)c2c1CCCC2)Nc1ccccc1Cl,-42.9%
